Among the data in PubChem BioAssay (NCI) are growth values, retold here.

This is part of a sample that, as a whole, favours compounds with a hit. Of some 83,000 tested, about 20% had one in any assay.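 The endpoint reported here, percent growth, reads 100 for growth as untreated, 0 for no net growth and -100 for all cells dead.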 Calls of active or inactive are those of the source. How the source made its calls: active means growth percent below 10; inactive means the rest.

In this experiment the test system is HOP-92 NSCLC. The experiment can be described thus: NCI-60 one-dose screen, 48 h (100 = growth as untreated, 0 = no growth, -100 = all killed). To be noted: 10 µM unless noted.
`COc1ccc(/C=N/Nc2cc(=O)[nH]c3ccc(Cl)cc23)cc1`: the growth was 70.8% (inactive).

In the case of `CCCCCCN(CCCCCC)c1ccc(/C=C2/SC(=O)NC2=O)c(C)c1`, the growth was 13.9% (inactive).

For `CC(=O)Oc1ccccc1C(=O)N=C1[Se]CCCN1C(=O)c1ccccc1OC(C)=O`, the growth is -10.3% (active).

Take `CC(C)OC(=O)Nc1ccc(-c2nc(-c3cccc(OCCN4CCOCC4)c3)c(-c3ccnc(Br)c3)[nH]2)cc1`: the growth is 29.8% (inactive).

With `Cc1cc2nc3ccc(N=Nc4ccc(N(C)C)cc4)cc3n(-c3ccccc3)c-2cc1=N`, the growth was -70.3% (active).

Turning to `CCCCn1c(-c2ccc(-c3nc(-c4ccc(Cl)cc4)no3)cc2)nc(-c2ccccc2)c1-c1ccccc1`, the growth is 75.4% (inactive).

Turning to `Oc1c(I)cc(I)cc1CNCCCN(Cc1ccccn1)Cc1ccccn1`, the growth is -76.1% (active).

Take `C/C(=N/NC(N)=S)c1sc(Nc2cccc(Cl)c2)nc1C`: the growth was 62.6% (inactive).

As to `Cc1nn(-c2ccccc2)c2c1N=c1s/c(=C\c3ccc(C(F)(F)F)cc3)c(=O)n1CN2`, the growth was 56.4% (inactive).

Regarding `O=C(O)CCC(=O)Nc1nnc(-c2ccccc2)s1`, the growth is 93.1% (inactive).

For the molecule `Oc1ccc(Cl)cc1Cc1cc(Cl)cc(Cl)c1O`, the growth was -24.9% (active).

Turning to `O=c1c2cccc(Cl)c2sc2c(NCCCNCCO)nc3ccccc3c12`, the growth was -0.275% (active).

In the case of `COc1cc(C2CC(c3cccc(Br)c3)=NN2C(C)=O)cc(OC)c1OC` (stereo not given), the growth is 78.3% (inactive).

Consider `COc1ccc(-c2nc(NN)c3c(C)nn(-c4ccc(F)cc4)c3n2)cc1`, for which the growth was 52.7% (inactive).

For the molecule `CCOC(=O)NCCc1ccccc1`, the growth is 82% (inactive).
